Assays:
Experiment in all cases: DAPPL (digital affinity profiling via proximity ligation, sequencing); 10 mM Tris-HCl pH 7.5, 50 mM NaCl, 1 mM DTT, 4% glycerol, room temperature, 30 min; GST-TFs on glutathione beads, 16-mer random dsDNA library, 0.1% formaldehyde crosslink after washing; high values mean tight binding
Details in all cases: protein: recombinant; tags: N-terminal GST; dsDNA, one strand shown
[1] = target: T1, FLI1 (Homo sapiens, UniProt Q01543 1-452)
T1 sequence: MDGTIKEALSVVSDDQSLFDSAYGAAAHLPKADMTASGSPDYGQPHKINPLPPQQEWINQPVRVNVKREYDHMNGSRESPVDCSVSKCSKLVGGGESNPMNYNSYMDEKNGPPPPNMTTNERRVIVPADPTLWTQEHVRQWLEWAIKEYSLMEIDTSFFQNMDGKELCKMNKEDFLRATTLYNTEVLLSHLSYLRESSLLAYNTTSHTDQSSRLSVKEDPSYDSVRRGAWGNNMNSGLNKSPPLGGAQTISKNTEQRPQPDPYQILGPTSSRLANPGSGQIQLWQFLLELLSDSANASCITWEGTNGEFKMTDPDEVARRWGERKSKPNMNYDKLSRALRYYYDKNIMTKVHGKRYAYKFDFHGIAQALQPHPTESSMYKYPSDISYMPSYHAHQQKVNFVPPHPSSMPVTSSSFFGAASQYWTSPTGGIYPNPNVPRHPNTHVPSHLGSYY
Summary of the method: (§1)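 Human transcription factors were made in yeast as GST fusions, captured on glutathione beads and barcoded with DNA. With a tag-only sample included, the pool was incubated with 200 nmole of a random double-stranded 16-mer DNA library in Tris/NaCl/DTT/glycerol buffer at room temperature for 30 min, then crosslinked with 0.1% formaldehyde after washing, ligated by proximity, amplified and sequenced. For binding signal, each hexamer's read frequency for a factor is divided by its frequency for the tag-only sample.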

[2] = target: T2, ELK1 (Homo sapiens, UniProt P19419 1-428)
T2 sequence: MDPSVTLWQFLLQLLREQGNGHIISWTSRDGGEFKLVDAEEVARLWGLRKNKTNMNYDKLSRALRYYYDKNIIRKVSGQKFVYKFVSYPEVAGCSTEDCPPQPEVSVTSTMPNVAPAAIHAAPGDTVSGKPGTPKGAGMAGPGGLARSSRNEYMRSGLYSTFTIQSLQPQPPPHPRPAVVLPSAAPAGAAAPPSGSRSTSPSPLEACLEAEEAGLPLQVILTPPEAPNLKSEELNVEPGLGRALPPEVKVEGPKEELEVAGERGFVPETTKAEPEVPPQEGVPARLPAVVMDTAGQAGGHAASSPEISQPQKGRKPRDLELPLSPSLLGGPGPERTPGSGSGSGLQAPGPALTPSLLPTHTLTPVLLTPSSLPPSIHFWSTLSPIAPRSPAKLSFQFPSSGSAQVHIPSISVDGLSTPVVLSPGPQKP
Summary of the method: as §1

[3] = target: T3, GABPA (Homo sapiens, UniProt Q06546 1-454)
T3 sequence: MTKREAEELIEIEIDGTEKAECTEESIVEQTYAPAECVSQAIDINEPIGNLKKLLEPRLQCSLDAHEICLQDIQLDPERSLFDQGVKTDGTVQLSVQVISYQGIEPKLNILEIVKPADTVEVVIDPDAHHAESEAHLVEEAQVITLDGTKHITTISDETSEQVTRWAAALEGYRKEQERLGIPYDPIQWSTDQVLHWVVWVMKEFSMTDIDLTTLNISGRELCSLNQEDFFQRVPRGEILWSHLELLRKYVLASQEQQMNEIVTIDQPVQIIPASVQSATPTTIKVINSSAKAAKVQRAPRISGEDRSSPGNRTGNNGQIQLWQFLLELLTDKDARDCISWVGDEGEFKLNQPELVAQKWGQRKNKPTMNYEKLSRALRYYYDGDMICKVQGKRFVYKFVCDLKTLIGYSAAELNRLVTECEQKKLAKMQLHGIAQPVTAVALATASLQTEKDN
Summary of the method: as §1

[4] = target: T4, ERG (Homo sapiens, UniProt P11308 1-479)
T4 sequence: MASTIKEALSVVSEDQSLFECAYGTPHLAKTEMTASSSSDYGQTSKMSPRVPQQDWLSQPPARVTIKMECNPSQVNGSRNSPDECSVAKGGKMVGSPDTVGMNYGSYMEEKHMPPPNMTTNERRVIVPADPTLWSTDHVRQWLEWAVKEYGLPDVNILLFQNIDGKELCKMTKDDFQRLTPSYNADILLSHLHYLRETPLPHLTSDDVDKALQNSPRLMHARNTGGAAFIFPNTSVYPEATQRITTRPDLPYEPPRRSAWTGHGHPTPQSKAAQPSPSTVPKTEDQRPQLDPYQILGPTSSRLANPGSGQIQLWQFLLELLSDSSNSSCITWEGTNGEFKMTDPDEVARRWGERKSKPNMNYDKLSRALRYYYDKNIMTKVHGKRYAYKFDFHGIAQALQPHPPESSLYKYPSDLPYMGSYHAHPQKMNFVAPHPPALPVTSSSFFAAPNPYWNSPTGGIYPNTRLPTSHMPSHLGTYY
Summary of the method: as §1

[5] = target: ELF1 (Homo sapiens, UniProt P32519 1-619)
Chain of ELF1 (P32519 whole entry): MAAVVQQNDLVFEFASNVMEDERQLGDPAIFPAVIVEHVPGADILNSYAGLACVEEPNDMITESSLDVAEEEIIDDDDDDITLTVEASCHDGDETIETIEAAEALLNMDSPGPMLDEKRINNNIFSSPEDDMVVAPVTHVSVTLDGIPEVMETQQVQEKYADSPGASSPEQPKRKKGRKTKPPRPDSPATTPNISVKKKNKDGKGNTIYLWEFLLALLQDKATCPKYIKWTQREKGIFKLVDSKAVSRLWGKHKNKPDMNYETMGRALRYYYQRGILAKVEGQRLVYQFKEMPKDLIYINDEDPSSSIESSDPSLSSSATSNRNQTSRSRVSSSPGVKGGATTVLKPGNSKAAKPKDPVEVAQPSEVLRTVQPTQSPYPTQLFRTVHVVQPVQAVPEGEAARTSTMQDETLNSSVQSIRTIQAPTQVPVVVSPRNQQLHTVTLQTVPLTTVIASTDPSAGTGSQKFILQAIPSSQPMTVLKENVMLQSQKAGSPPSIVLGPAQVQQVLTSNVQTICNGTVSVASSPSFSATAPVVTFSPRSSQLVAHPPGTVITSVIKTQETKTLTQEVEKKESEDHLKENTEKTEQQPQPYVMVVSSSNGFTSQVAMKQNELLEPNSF
Summary of the method: as §1

[6] = target: T5, EHF (Homo sapiens, UniProt Q9NZC4 1-300)
T5 sequence: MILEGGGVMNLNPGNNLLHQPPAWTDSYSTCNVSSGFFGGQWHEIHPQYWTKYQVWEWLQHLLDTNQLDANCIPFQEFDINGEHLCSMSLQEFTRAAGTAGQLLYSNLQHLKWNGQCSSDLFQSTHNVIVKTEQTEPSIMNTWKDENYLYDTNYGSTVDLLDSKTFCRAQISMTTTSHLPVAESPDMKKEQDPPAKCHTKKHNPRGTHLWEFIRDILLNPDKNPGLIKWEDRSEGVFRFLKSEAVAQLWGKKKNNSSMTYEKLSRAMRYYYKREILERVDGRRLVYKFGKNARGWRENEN
Summary of the method: as §1

[7] = target: SPI1 (Homo sapiens, UniProt P17947 1-270)
Summary of the method: as §1

[8] = target: SPIB (Homo sapiens, UniProt Q01892 1-262)
Chain of SPIB (Q01892 whole entry): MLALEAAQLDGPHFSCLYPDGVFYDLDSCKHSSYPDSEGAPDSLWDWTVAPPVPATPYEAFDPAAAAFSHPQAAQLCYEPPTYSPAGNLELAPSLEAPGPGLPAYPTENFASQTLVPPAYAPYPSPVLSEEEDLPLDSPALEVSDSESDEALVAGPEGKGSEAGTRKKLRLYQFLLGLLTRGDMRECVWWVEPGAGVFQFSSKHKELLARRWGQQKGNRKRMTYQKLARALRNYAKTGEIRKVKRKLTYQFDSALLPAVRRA
Summary of the method: as §1

[9] = target: T6, ELK3 (Homo sapiens, UniProt P41970 1-407)
T6 sequence: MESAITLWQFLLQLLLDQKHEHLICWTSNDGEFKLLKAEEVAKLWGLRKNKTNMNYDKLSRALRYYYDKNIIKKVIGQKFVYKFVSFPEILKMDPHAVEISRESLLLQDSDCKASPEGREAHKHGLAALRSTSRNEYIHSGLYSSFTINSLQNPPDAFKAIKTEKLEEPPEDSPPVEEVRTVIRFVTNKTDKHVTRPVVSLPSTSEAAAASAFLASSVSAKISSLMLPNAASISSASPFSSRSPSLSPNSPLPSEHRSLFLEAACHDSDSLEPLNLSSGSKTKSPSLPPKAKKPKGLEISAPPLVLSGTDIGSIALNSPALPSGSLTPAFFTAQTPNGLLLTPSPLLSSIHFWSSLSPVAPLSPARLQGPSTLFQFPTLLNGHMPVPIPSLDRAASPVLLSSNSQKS
Summary of the method: as §1

[10] = target: T7, FEV (Homo sapiens, UniProt Q99581 1-238)
T7 sequence: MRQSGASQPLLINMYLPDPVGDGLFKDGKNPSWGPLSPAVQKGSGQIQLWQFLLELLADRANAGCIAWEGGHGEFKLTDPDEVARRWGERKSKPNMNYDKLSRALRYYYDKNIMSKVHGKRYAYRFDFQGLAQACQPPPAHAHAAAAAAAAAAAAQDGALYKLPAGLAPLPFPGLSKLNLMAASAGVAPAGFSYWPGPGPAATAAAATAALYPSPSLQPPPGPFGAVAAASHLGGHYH
Summary of the method: as §1

[11] = target: ETV5 (Homo sapiens, UniProt P41161 1-510)
Chain of ETV5 (P41161 whole entry): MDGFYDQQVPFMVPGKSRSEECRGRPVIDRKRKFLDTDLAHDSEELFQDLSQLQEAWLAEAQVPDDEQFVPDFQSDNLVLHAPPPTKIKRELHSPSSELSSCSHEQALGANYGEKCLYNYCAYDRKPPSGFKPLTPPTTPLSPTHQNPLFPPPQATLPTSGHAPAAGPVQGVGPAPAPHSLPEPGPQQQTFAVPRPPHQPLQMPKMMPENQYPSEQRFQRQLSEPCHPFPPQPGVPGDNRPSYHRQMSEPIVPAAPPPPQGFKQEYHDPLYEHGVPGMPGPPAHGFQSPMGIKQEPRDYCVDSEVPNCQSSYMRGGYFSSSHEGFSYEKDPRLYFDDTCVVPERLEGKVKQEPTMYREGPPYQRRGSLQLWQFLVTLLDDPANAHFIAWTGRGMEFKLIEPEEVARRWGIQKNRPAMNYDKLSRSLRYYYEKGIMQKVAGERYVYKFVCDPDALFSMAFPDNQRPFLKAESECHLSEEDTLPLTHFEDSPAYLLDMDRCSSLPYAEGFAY
Summary of the method: as §1

[12] = target: T8, SPIC (Homo sapiens, UniProt Q8N5J4 1-248)
T8 sequence: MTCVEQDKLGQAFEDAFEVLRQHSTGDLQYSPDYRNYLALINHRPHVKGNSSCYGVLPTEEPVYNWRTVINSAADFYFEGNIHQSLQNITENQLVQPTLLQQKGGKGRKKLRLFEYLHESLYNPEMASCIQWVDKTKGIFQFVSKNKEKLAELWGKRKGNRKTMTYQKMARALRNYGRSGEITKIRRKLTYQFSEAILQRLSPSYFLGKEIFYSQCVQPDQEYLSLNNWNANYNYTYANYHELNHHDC
Summary of the method: as §1

[13] = target: ELF4 (Homo sapiens, UniProt Q99607 1-663)
Chain of ELF4 (Q99607 whole entry): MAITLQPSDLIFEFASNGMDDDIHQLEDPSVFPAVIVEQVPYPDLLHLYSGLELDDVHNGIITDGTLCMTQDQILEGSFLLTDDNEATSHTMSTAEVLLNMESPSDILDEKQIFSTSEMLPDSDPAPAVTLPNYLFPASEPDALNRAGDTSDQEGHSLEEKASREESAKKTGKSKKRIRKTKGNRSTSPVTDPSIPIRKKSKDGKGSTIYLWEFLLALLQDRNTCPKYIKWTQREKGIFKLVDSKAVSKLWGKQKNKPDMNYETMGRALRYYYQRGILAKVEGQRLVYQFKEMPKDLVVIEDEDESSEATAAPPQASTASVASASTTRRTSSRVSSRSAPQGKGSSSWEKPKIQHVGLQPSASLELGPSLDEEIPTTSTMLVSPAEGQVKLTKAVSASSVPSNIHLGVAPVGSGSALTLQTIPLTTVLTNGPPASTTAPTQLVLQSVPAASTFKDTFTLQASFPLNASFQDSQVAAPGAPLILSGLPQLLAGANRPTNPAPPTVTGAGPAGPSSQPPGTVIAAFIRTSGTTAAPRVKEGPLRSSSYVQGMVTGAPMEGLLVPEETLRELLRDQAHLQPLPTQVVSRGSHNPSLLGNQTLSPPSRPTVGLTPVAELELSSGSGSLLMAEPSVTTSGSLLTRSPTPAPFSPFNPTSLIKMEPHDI
Summary of the method: as §1

[14] = target: T9, ELK4 (Homo sapiens, UniProt P28324-2 1-405)
T9 sequence: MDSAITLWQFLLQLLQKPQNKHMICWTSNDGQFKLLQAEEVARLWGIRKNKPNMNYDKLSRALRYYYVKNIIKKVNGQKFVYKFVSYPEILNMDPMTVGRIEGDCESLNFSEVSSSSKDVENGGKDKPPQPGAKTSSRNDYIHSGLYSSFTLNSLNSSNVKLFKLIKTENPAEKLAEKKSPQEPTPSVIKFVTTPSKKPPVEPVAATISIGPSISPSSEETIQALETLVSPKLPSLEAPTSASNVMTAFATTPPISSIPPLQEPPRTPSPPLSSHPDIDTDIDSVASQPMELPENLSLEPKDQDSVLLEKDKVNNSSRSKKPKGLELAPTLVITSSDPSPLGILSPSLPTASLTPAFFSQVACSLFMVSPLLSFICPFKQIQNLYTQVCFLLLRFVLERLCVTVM
Summary of the method: as §1

[15] = target: T10, ETV2 (Homo sapiens, UniProt O00321 1-342)
T10 sequence: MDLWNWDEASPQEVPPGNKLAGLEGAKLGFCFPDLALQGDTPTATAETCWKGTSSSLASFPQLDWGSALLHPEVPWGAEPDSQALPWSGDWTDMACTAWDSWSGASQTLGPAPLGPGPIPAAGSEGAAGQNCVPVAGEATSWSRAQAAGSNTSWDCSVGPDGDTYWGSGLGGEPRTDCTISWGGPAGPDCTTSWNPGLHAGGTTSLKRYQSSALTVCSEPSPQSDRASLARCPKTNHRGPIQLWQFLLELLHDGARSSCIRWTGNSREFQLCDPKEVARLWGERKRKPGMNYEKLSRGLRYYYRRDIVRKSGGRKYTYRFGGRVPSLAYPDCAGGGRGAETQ
Summary of the method: as §1

[16] = target: T11, ELF3 (Homo sapiens, UniProt P78545 1-371)
T11 sequence: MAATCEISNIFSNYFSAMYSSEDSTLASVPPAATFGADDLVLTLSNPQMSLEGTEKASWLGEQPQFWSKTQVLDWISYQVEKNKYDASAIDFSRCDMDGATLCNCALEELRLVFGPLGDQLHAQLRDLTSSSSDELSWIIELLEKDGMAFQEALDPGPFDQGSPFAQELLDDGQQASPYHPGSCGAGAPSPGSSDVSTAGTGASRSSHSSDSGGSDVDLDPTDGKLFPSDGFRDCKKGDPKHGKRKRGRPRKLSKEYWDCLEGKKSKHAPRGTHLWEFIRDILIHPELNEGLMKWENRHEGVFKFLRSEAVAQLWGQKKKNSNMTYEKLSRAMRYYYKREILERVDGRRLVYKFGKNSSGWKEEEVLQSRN
Summary of the method: as §1

[17] = target: ETV1 (Homo sapiens, UniProt P50549 1-477)
Chain of ETV1 (P50549 whole entry): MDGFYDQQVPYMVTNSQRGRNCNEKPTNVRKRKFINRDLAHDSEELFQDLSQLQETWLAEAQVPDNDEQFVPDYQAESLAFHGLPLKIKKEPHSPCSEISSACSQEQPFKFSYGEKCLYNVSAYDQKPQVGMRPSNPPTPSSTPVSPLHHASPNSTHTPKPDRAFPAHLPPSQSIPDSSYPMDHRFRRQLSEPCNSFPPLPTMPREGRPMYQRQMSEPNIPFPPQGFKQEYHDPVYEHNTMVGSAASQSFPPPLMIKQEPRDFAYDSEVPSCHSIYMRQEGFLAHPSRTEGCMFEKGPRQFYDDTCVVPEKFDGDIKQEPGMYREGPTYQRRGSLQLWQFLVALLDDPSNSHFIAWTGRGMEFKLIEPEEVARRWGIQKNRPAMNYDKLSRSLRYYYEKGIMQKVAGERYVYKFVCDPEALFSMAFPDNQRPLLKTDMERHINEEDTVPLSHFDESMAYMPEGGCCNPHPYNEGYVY
Summary of the method: as §1

[18] = target: SPI1 (Homo sapiens, UniProt P17947 1-270); remark: listed apart in the source
Summary of the method: as §1

[19] = target: CRX (Homo sapiens, UniProt O43186 1-299)
Chain of CRX (O43186 whole entry): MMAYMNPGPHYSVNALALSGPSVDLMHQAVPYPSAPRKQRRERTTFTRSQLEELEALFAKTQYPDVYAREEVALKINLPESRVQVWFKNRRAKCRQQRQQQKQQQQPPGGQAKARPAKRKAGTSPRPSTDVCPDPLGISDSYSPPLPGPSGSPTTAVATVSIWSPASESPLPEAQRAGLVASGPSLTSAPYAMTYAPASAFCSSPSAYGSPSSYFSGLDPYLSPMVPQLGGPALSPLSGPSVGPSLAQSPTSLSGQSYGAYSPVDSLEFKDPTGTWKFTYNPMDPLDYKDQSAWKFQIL
Summary of the method: as §1

Sequence | binding signal [1] | binding signal [2] | binding signal [3] | binding signal [4] | binding signal [5] | binding signal [6] | binding signal [7] | binding signal [8] | binding signal [9] | binding signal [10] | binding signal [11] | binding signal [12] | binding signal [13] | binding signal [14] | binding signal [15] | binding signal [16] | binding signal [17] | binding signal [18] | binding signal [19]
CGGAAG | 2.85 fold enrichment (6-mer frequency, TF over GST control) | 3.3 fold enrichment (6-mer frequency, TF over GST control) | 2.61 fold enrichment (6-mer frequency, TF over GST control) | 3.44 fold enrichment (6-mer frequency, TF over GST control) | 2.8 fold enrichment (6-mer frequency, TF over GST control) | 3.07 fold enrichment (6-mer frequency, TF over GST control) | 3.49 fold enrichment (6-mer frequency, TF over GST control) | 3.01 fold enrichment (6-mer frequency, TF over GST control) | 3.41 fold enrichment (6-mer frequency, TF over GST control) | 3.68 fold enrichment (6-mer frequency, TF over GST control) | 3.27 fold enrichment (6-mer frequency, TF over GST control) | 2.79 fold enrichment (6-mer frequency, TF over GST control) | 2.61 fold enrichment (6-mer frequency, TF over GST control) | 2.16 fold enrichment (6-mer frequency, TF over GST control) | 2.63 fold enrichment (6-mer frequency, TF over GST control) | 3.01 fold enrichment (6-mer frequency, TF over GST control) | 3.2 fold enrichment (6-mer frequency, TF over GST control) |  | 
TTGCAG | 1.12 fold enrichment (6-mer frequency, TF over GST control) | 1.19 fold enrichment (6-mer frequency, TF over GST control) | 1.15 fold enrichment (6-mer frequency, TF over GST control) | 1.15 fold enrichment (6-mer frequency, TF over GST control) | 1.16 fold enrichment (6-mer frequency, TF over GST control) |  |  | 1.16 fold enrichment (6-mer frequency, TF over GST control) | 1.24 fold enrichment (6-mer frequency, TF over GST control) | 1.08 fold enrichment (6-mer frequency, TF over GST control) | 1.13 fold enrichment (6-mer frequency, TF over GST control) | 1.05 fold enrichment (6-mer frequency, TF over GST control) | 1.09 fold enrichment (6-mer frequency, TF over GST control) | 1.29 fold enrichment (6-mer frequency, TF over GST control) | 1.17 fold enrichment (6-mer frequency, TF over GST control) | 1.13 fold enrichment (6-mer frequency, TF over GST control) | 1.07 fold enrichment (6-mer frequency, TF over GST control) | 1.08 fold enrichment (6-mer frequency, TF over GST control) | 1.1 fold enrichment (6-mer frequency, TF over GST control)
